Many of the other results were omitted from the sample, so hits are more common in it than they were.
Pf Dd2 growth: inhibitors of Plasmodium falciparum Dd2 growth | P. falciparum Dd2 growth, SYBR Green, 72 h | hit rate 4.3% among 120,000 | AID 1347417 | Potency, µM (highest dose often 28.9 µM), usual class: inhibitors; active = well fitted inhibition curve with a large enough effect; also: nearly all actives have a fitted effect of over 65% in size
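Readout: SYBR Green fluorescence, 485 nm excitation, 535 nm emission, after ~16 h lysis at 37C. Before that, Dd2-infected red cells (2.5% hematocrit) grew 72 h with compound, 29 uM top final concentration.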
Large screens that a line does not name were inactive; ! = a repeat was not active.

Cc1cccc(C(=O)N2CCCCCCNC(=O)[C@@H]3C[C@@H](c4nc(-c5cccnc5)no4)C[C@@H]32)c1	none
CN1CCCN(C(=O)COc2ccc(Cl)cc2)c2ccccc21	none
C[C@@H](NC(=O)C1=C[C@@H](NC(=O)Nc2cccc(F)c2)[C@@H](O)[C@H](O)C1)C(N)=O	none
CCC(C)c1ccc(OCC(=O)Nc2cccc(-c3nc4ncccc4o3)c2)cc1 (centres undefined)	Pf Dd2 growth 2.5µM
COc1cccc(-c2noc(CC3CCN(C(=O)c4ccc(N(C)C)cc4)CC3)n2)c1	Pf Dd2 growth 5µM
CC(C)C(=O)N1CCCCCCNC(=O)[C@@H]2C[C@@H](C(=O)N3CCN(c4ccccn4)CC3)C[C@@H]21	none
O=C(NC1CC1)C1CN(c2ccc(F)cc2)C(=O)N1 (centres undefined)	none
Cn1cc(-c2cnc(Nc3ccncc3)c3c2CCO3)cn1	none
COc1ccccc1CN1CCC2(CC1)OC(=O)N(Cc1csc(C)n1)C2(C)c1ccccc1 (centres undefined)	none
Cc1ccc(CNC(=O)Cn2c3ncccc3c(=O)n2-c2ccccc2)cc1	none
CN1CCCCCCN(C(=O)c2ccco2)[C@H]2CCC[C@H]2C1=O	none
Cc1nc(-c2ccncc2)ncc1C(C)NC(=O)C1=NN(C)C(=O)CC1 (centres undefined)	none
COc1ccc(OC2CN(C(=O)c3ccccc3)C2)cc1	none
COc1ccc(CC2CCN(C(=O)c3c(C)noc3-c3ccc4c(c3)OCO4)CC2)cc1	Pf Dd2 growth 7.9µM
COc1cccc(C2=C(C(C)=O)Sc3nnc(C4CCCCC4)n3N2C(C)=O)c1	Pf Dd2 growth 1.3µM
CN1CC(=O)N(C2CCNCC2)Cc2c(NCCO)ncnc21	none
CCC(CC)C(=O)NC[C@@H]1C=C(C)[C@H](Cc2nc3ccccc3n2C)C[C@H]1C(C)C	Pf Dd2 growth 11µM
CCCNC(=O)N1CC[C@@H](CC(=O)O)[C@@H](CC2=NCCc3ccc(OC)cc32)C1	none
COc1ccc(CN2CCCC(COc3ccccc3C(=O)NC3CC3)C2)c(OC)c1 (centres undefined)	none
Cn1nccc1C(=O)N[C@@H]1CN(Cc2ccccc2)C[C@H]1CO	Pf Dd2 growth 12.6µM
CCc1ccc(CNC(=O)c2ccc(-n3c(C)cc4c3CCC(C)C4)cc2)cc1 (centres undefined)	Pf Dd2 growth 13µM
CC(=O)Nc1ccc(OCC(=O)N(C)Cc2ccccc2)nc1	none
O=C(c1nnc(CN2CCN(CCO)CC2)n1-c1ccccc1)N1CCC[C@@H]1C(c1ccccc1)c1ccccc1	none
CCOC(=O)c1ccc(N2C(=O)c3n[nH]c(-c4cccs4)c3C2c2ccc(CC)cc2)cc1 (centres undefined)	Pf Dd2 growth 10µM
Cc1ccc(C)c(S(=O)(=O)c2cn(C)c3cc(N4CCCCC4C)c(F)cc3c2=O)c1 (centres undefined)	Pf Dd2 growth 11µM
Cc1nn(CCC#N)c(C)c1[C@@H]1C=C[C@@H](NC(=O)CCCC(=O)O)C1	none
O=C(CN1CCOCC1)N1CCC(N2C(=O)C3(CCCCC3)C2c2ccccc2)CC1 (centres undefined)	none
CN1CCN(C(=O)c2ccc3c(c2)N(Cc2ccc(F)cc2)C(=O)c2ccccc2S3=O)CC1 (centres undefined)	Pf Dd2 growth 3.98µM
COc1ccc(NC(=O)N[C@@H]2C=C[C@@H](c3c(C)nn(-c4ccc(C(C)C)cc4)c3C)C2)cc1	Pf Dd2 growth 11µM
FC(F)(F)c1cc(Nc2cnc3ccc(N4CCOCC4)nn23)ccc1Cl	none
CCn1cc(S(=O)(=O)c2cccc(C)c2)c(=O)c2cc(F)c(N3CCCCC3C)cc21 (centres undefined)	none
CC(=O)NCC(=O)N1Cc2ccccc2CC2(CCN(Cc3ccccc3)C2)C1 (centres undefined)	none
COc1ccccc1C(=O)NC1CC(=O)N(Cc2cccc(F)c2)C1 (centres undefined)	none
C=CCNC(=O)Cc1c2c(n(Cc3ccccc3F)c1C)CCCC2=O	none
COCCC(=O)N[C@@H]1CN(Cc2ccccn2)C[C@H]1CN(C)C	none
Cc1cccnc1C(=O)N1C[C@@H](CO)[C@H](c2nc(C3CC3)no2)C1	none
COc1cccc(CN2CCCC(Nc3cc(N)ncn3)C2)c1 (centres undefined)	none
COCCn1c(C)cnc1CCNC(=O)c1ccc(OC)nc1	none
Cc1[nH]cnc1-c1nccn1CCCOC1CCN(C)CC1	none
O=C1NC2(CCN(C(=O)c3ccccc3)CC2)COc2ccccc21	none
CCOC(=O)c1c(NC(=O)COc2ccc(Br)cc2)sc(C(C)=O)c1C	none
COCCn1ncc(N2CCCC(CC(=O)NCCc3c[nH]c4ccccc34)C2)cc1=O (centres undefined)	none
CN(Cc1ccco1)C(=O)c1cccc2c1CCN2C(=O)Nc1ccccc1	none
CC1CCC2(CC1)OCC(C(=O)NCc1ccccc1)N2C(=O)c1cccc(Cl)c1 (centres undefined)	none
O=C1c2c(-c3nc(-c4ccsc4)no3)nnn2CCN1CC1CCCO1 (centres undefined)	none
Cc1ccc(NC(=O)/C(C#N)=C/c2ccccc2Cl)cc1C	none
O=C(c1cccc(Cl)c1)N1CCC2(C1)C(=O)N(CCc1ccccc1)c1ccccc12 (centres undefined)	Pf Dd2 growth 7.9µM!
Cc1nn(-c2ccc(C(C)C)cc2)c(C)c1[C@@H]1C=C[C@@H](NCc2ccc(F)cc2)C1	Pf Dd2 growth 4µM
O=C1CCN(C2CCC2)CCCC(c2nc(-c3cccnc3)no2)CCN1 (centres undefined)	none
COc1ccc(NC(=O)c2c(NCc3cccs3)sc3c2CCCC3)cc1	Pf Dd2 growth 7.94µM
CC(C)C[C@@H]1N[C@H](C(=O)NC2CCCC2)Cc2cn(Cc3nccn3C)c3cccc1c23	none
Cc1noc(-c2ccn3c(CNC(=O)c4ccco4)nnc3c2)n1	none
Cc1cccc(NC(=O)N2CCC(Oc3ccc(-c4noc(C)n4)cc3)C2)c1 (centres undefined)	none
O=C(CSc1nc2c([nH]c3ccccc32)c(=O)n1-c1ccc(Cl)cc1)N1CCc2ccccc21	none
OCCNc1ncnc2ccc(-c3cccc(O)c3)cc12	Pf Dd2 growth 8.91µM
COc1ccc(Cl)cc1NC(=O)C[C@H]1NC(=O)c2ccccc2NC1=O	none
O=C(Nc1cccc(-c2nc3cc(Cl)ccc3o2)c1)c1cc([N+](=O)[O-])ccc1N1CCOCC1	none
CS(=O)(=O)N1CCC(Cc2ccc(C(N)=O)cc2)CC1	none
COCC(=O)NC[C@H]1CCN(Cc2ccc(OC)cc2)C[C@H]1N(C)C	none
O=C(NC1CCCCC1)[C@@H]1Cc2nc[nH]c2CN1Cc1ccc(Cl)cc1	Pf Dd2 growth 12.6µM
C[C@H](O)c1onc(-c2ccccc2)c1C(=O)N1CCN(C)CC1	none
COc1ccc2cnn(CC(=O)NC3CCCc4c3[nH]c3ccccc43)c(=O)c2c1OC (centres undefined)	none
Cc1ncsc1CN1CCCC(c2nc(-c3cccnc3)no2)CCNC(=O)CC1 (centres undefined)	none
CCC(CC)C(=O)N1CCC2(CC1)CC(N(Cc1ccc(F)cc1)C1CC1)CCO2 (centres undefined)	none
O=C(N[C@@H]1CCN(C(=O)c2ccc3cc[nH]c3c2)C[C@H]1O)c1cnccn1	none
CCOc1ccc(CC(=O)NC2CCc3n[nH]c(=O)n3CC2)cc1OCC (centres undefined)	none
CCOC(=O)c1ccc(N2C(=O)c3n[nH]c(-c4cccs4)c3C2c2cccc(O)c2)cc1 (centres undefined)	none
CN(CCc1noc(C2CN(C(=O)c3ccccc3C(F)(F)F)C2)n1)C(=O)C1CC1	none
CC1=C(C(=O)OC(C)C)C(c2cccs2)N2C(CC(=O)NC3CC3)=CSC2=N1 (centres undefined)	none
N#Cc1ccc(CN2CC[C@H](c3nnc(Cc4ccccc4)o3)C2)cc1	none
O=C(OCc1ccccc1)N1CCOCC12CCN(Cc1ccncc1)CC2	none
COc1ccc(CNC(=O)N2CC(c3nc(CCOCC4CCOCC4)no3)C2)cc1	none
